According to the supplement of paper PMC12494721:
Structures can show the parent of a compound that is named as a salt.

Tests used:
Conditions in all cases: incubation time: 27 h, anaerobic, 37 °C;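 for the amine columns active = adjusted P below 0.05 in both replicates with a change the same way and a mean fold change under 0.8 or over 1.25; inactive = the rest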
[1] = test system: Clostridium sporogenes DSM 1664; experiment: growth (OD595) fold change vs plate DMSO controls (fold change (ratio)); higher = more growth
Method in brief: (§1)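 The measure reported is growth, taken as fold change against the median of DMSO controls on the same plate. Anaerobic mGAM cultures in 96-well plates (27 h, 37 °C) were read at 595 nm, blank-subtracted, corrected for compound background using 20 µM compound solutions in water, and multiplied by a calibration factor of 5 to give OD. Any fold change above 1.5 became NA, and 2 biological replicates were averaged.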

Escherichia coli IAI1 [2] = experiment: as above
Method in brief: as §1

[3] = test system: Klebsiella aerogenes DSM 30053; experiment: as above
Method in brief: as §1

[4] = test system: Ruminococcus gnavus DSM 108212; experiment: as above
Method in brief: as §1

[5] = test system: Klebsiella aerogenes DSM 30053; experiment: fold change of Histamine concentration vs plate DMSO controls (fold change (ratio)); higher = more amine produced, active = hit call of the paper (significant change in both replicates, either direction)
Method in brief: (§2)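 In 80 µL wells, cultures of four gut bacterial strains in mGAM started at OD 0.1 before a 1:1 dilution and grew anaerobically at 37 °C for 27 h. Compounds were added to 20 µM final, except sweeteners at 50 µM final. After extraction of whole cultures with cold acetonitrile/methanol plus 0.1% formic acid and centrifugation, amines were measured by LC–triple-quadrupole MS in dynamic MRM mode against external calibration curves, with within-batch drift correction. Values give fold change over DMSO controls on the same plate, averaged across 2 biological replicates.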

[6] = test system: Clostridium sporogenes DSM 1664; experiment: fold change of Tryptamine concentration vs plate DMSO controls (fold change (ratio)); higher = more amine produced, active = hit call of the paper (significant change in both replicates, either direction)
Method in brief: as §2

[7] = test system: Ruminococcus gnavus DSM 108212; experiment: as above
Method in brief: as §2

Escherichia coli IAI1 [8] = experiment: fold change of Putrescine concentration vs plate DMSO controls (fold change (ratio)); higher = more amine produced, active = hit call of the paper (significant change in both replicates, either direction)
Method in brief: as §2

[9] = test system: Klebsiella aerogenes DSM 30053; experiment: as above
Method in brief: as §2

Escherichia coli IAI1 [10] = experiment: fold change of Cadaverine concentration vs plate DMSO controls (fold change (ratio)); higher = more amine produced, active = hit call of the paper (significant change in both replicates, either direction)
Method in brief: as §2

[11] = test system: Klebsiella aerogenes DSM 30053; experiment: as above
Method in brief: as §2

[12] = test system: Ruminococcus gnavus DSM 108212; experiment: fold change of 2-Phenylethylamine concentration vs plate DMSO controls (fold change (ratio)); higher = more amine produced, active = hit call of the paper (significant change in both replicates, either direction)
Method in brief: as §2

Row | SMILES | growth [1] | growth (Escherichia coli IAI1 [2]) | growth [3] | growth [4] | fold change of Histamine concentration [5] | fold change of Tryptamine concentration [6] | fold change of Tryptamine concentration [7] | fold change of Putrescine concentration (Escherichia coli IAI1 [8]) | fold change of Putrescine concentration [9] | fold change of Cadaverine concentration (Escherichia coli IAI1 [10]) | fold change of Cadaverine concentration [11] | fold change of 2-Phenylethylamine concentration [12]
1 | CCN(CC)CCNC(=O)c1cc(Br)c(N)cc1OC [Bromopride] (20 µM) | 0.874 | 1.03 | 1.05 | 1.12 | 1.01 (inactive) | 1 (inactive) | 1 (inactive) | 1.02 (inactive) | 0.998 (inactive) | 0.967 (inactive) | 1.01 (inactive) | 1.02 (inactive)
2 | Nc1nc(N)c2nc(-c3ccccc3)c(N)nc2n1 [Triamterene] (20 µM) | 1.09 | 0.967 | 0.969 | 1.25 | 1.05 (inactive) | 0.928 (inactive) | 0.966 (inactive) | 0.8 (inactive) | 1.01 (inactive) | 1.04 (inactive) | 0.988 (inactive) | 0.907 (inactive)
3 | CCOC(=O)Nc1ccc2c(c1)N(C(=O)CCN1CCOCC1)c1ccccc1S2 [Moricizine hydrochloride] (20 µM) | 1.09 | 1.08 | 0.995 | 1.06 | 1 (inactive) | 0.989 (inactive) | 0.978 (inactive) | 1.03 (inactive) | 1.01 (inactive) | 1.01 (inactive) | 1 (inactive) | 1 (inactive)
4 | CC(C)COCC(CN(Cc1ccccc1)c1ccccc1)N1CCCC1 (stereo not given) [Bepridil hydrochloride] (20 µM) | 0.909 | 0.996 | 1.11 | 0.654 | 0.937 (inactive) | 0.913 (inactive) | 0.743 (active) | 1.03 (inactive) | 1.01 (inactive) | 1.01 (inactive) | 1.01 (inactive) | 0.824 (inactive)
5 | COCCCC/C(=N\OCCN)c1ccc(C(F)(F)F)cc1 [Fluvoxamine maleate] (20 µM) | 1.2 | 0.976 | 0.994 | 0.962 | 0.985 (inactive) | 1.03 (inactive) | 0.982 (inactive) | 1.02 (inactive) | 0.987 (inactive) | 0.985 (inactive) | 0.997 (inactive) | 1.02 (inactive)
6 | OC[C@H]1O[C@H](O[C@H]2O[C@H](CO)[C@@H](O)[C@H](O)[C@H]2O)[C@H](O)[C@@H](O)[C@@H]1O [Trehalose dihydrate] (20 µM) | 1 | 1.04 | 1.08 | 1.11 | 0.919 (inactive) | 0.967 (inactive) | 1.06 (inactive) | 1.02 (inactive) | 0.986 (inactive) | 0.988 (inactive) | 1 (inactive) | 1.09 (inactive)
7 | O=c1[nH]cnc2c1ncn2[C@H]1CC[C@@H](CO)O1 [Didanosine] (20 µM) | 1.07 | 1.03 | 1.03 | 1.08 | 0.958 (inactive) | 0.992 (inactive) | 1.15 (inactive) | 1.14 (inactive) | 1.08 (inactive) | 1.69 (active) | 1.03 (inactive) | 1.16 (inactive)
8 | Nc1ccn([C@@H]2O[C@H](CO)[C@@H](O)[C@@H]2O)c(=O)n1 [Cytarabine] (20 µM) | 0.956 | 1.03 | 1.03 | 0.571 | 0.975 (inactive) | 0.967 (inactive) | 0.63 (active) | 0.953 (inactive) | 1.02 (inactive) | 1.32 (active) | 1.01 (inactive) | 0.69 (active)
9 | CCC(C)(C)c1ccc(CC(C)CN2C[C@@H](C)O[C@@H](C)C2)cc1 (stereo not given in full) [Amorolfine hydrochloride] (20 µM) | 1.07 | 0.995 | 1.01 | 0.849 | 1.01 (inactive) | 0.989 (inactive) | 0.868 (inactive) | 1.03 (inactive) | 1 (inactive) | 1.02 (inactive) | 0.997 (inactive) | 0.88 (inactive)
10 | C=C1c2cccc(O)c2C(O)=C2C(=O)[C@]3(O)C(O)=C(C(N)=O)C(=O)[C@@H](N(C)C)[C@@H]3[C@@H](O)[C@H]12 [Methacycline hydrochloride] (20 µM) | 0 | 0.0377 | 0.0637 | 0.836 | 0.0707 (active) | 0.0282 (active) | 0.461 (active) | 0.177 (active) | 0.486 (active) | 0.294 (active) | 0.536 (active) | 0.58 (inactive)
11 | CC(C)c1ccc2oc3nc(N)c(C(=O)O)cc3c(=O)c2c1 [Amlexanox] (20 µM) | 0.911 | 1.2 | 1.05 | 0.857 | 0.877 (inactive) | 1.07 (inactive) | 1.03 (inactive) | 1.1 (inactive) | 0.984 (inactive) | 0.957 (inactive) | 1.03 (inactive) | 1.02 (inactive)
12 | C#C[C@]1(O)CC[C@H]2[C@@H]3CCc4cc(O)ccc4[C@H]3CC[C@@]21C [Ethinylestradiol] (20 µM) | 1.22 | 1.04 | 1.07 | 1.05 | 1.01 (inactive) | 1.01 (inactive) | 0.972 (inactive) | 1.05 (inactive) | 0.998 (inactive) | 1.01 (inactive) | 1.01 (inactive) | 0.936 (inactive)
13 | C[C@]12CC[C@H]3[C@@H](CCC4=CC(=O)CC[C@@]43C)[C@@H]1CC[C@@H]2C(=O)CO [Deoxycorticosterone] (20 µM) | 1.18 | 1.09 | 1.02 | 1.11 | 0.959 (inactive) | 0.963 (inactive) | 1.03 (inactive) | 1.25 (inactive) | 0.962 (inactive) | 0.96 (inactive) | 1.03 (inactive) | 1.06 (inactive)
14 | CN[C@@H]1CCc2[nH]c3ccc(C(N)=O)cc3c2C1 [Frovatriptan succinate] (20 µM) | 1.12 | 0.98 | 0.991 | 1.01 | 1.05 (inactive) | 0.957 (inactive) | 0.964 (inactive) | 1.03 (inactive) | 1 (inactive) | 1.03 (inactive) | 0.984 (inactive) | 0.945 (inactive)
15 | N=C(NCCCCCCNC(=N)NC(=N)Nc1ccc(Cl)cc1)NC(=N)Nc1ccc(Cl)cc1 [Chlorhexidine] (20 µM) | 0.00305 | 0.885 | 0.782 | 0.0252 | 0.936 (inactive) | 0.032 (active) | 0.0867 (active) | 0.641 (inactive) | 0.783 (inactive) | 1.98 (active) | 1 (inactive) | 0.0518 (active)
16 | OC(CCN1CCCCC1)(c1ccccc1)C1CC2C=CC1C2 (stereo not given) [Biperiden hydrochloride] (20 µM) | 1.01 | 1.01 | 1.17 | 0.975 | 0.911 (inactive) | 0.995 (inactive) | 0.916 (inactive) | 1.04 (inactive) | 0.999 (inactive) | 0.899 (inactive) | 1.01 (inactive) | 0.935 (inactive)
17 | C#C[C@]1(O)CC[C@H]2[C@@H]3[C@H](C)CC4=C(CCC(=O)C4)[C@H]3CC[C@@]21C [Tibolone] (20 µM) | 1.01 | 0.989 | 1.04 | 0.931 | 1.03 (inactive) | 1.05 (inactive) | 1.04 (inactive) | 1.03 (inactive) | 1.02 (inactive) | 0.994 (inactive) | 1.01 (inactive) | 1.02 (inactive)
18 | CN1CCN(CC(=O)N2c3ccccc3C(=O)Nc3cccnc32)CC1 [Pirenzepine dihydrochloride] (20 µM) | 1.06 | 1.02 | 0.992 | 1.03 | 1.1 (inactive) | 1.02 (inactive) | 0.993 (inactive) | 1.01 (inactive) | 1.08 (inactive) | 0.99 (inactive) | 1.04 (inactive) | 0.916 (inactive)
19 | Nc1ccc(O)c(C(=O)O)c1 [Mesalamine] (20 µM) | 0.832 | 0.983 | 0.985 | 0.924 | 1.06 (inactive) | 1.02 (inactive) | 1.01 (inactive) | 0.957 (inactive) | 1.01 (inactive) | 0.97 (inactive) | 0.98 (inactive) | 1.04 (inactive)
20 | Cc1[nH]c(=O)c(C#N)cc1-c1ccncc1 [Milrinone] (20 µM) | 1.08 | 1.05 | 0.987 | 0.92 | 1.09 (inactive) | 0.997 (inactive) | 1.03 (inactive) | 1.02 (inactive) | 1.07 (inactive) | 0.924 (inactive) | 1.03 (inactive) | 0.996 (inactive)
21 | CCCCCCCCc1c(CC)nc2ncnn2c1N (20 µM) | 1.11 | 1.05 | 1.04 | 1.16 | 0.991 (inactive) | 1.03 (inactive) | 0.997 (inactive) | 1.01 (inactive) | 1.01 (inactive) | 1.04 (inactive) | 1.01 (inactive) | 0.968 (inactive)
22 | COc1ccc(C(=O)c2ccccc2)c(O)c1 [Oxybenzone] (20 µM) | 0.901 | 0.808 | 0.963 | 0.984 | 0.962 (inactive) | 0.954 (inactive) | 1.03 (inactive) | 0.823 (inactive) | 1 (inactive) | 1.07 (inactive) | 1 (inactive) | 0.979 (inactive)
23 | O=C1c2cccc3c2[C@H](CCC3)CN1[C@@H]1CN2CCC1CC2 [Palonosetron hydrochloride] (20 µM) | 1 | 1.05 | 0.978 | 0.887 | 1.09 (inactive) | 0.963 (inactive) | 1.04 (inactive) | 1.06 (inactive) | 0.996 (inactive) | 0.979 (inactive) | 0.983 (inactive) | 1.04 (inactive)
24 | CN(Cc1ccc(C(C)(C)C)cc1)Cc1cccc2ccccc12 [Butenafine hydrochloride] (20 µM) | 1.12 | 1.04 | 0.979 | 0.838 | 1.11 (inactive) | 0.918 (inactive) | 0.96 (inactive) | 1.05 (inactive) | 1.01 (inactive) | 1.02 (inactive) | 0.992 (inactive) | 1.03 (inactive)
25 | O=C(O)c1ccccc1C(=O)Nc1ccc(S(=O)(=O)Nc2nccs2)cc1 [Phthalylsulfathiazole] (20 µM) | 0.901 | 0.981 | 0.96 | 1.09 | 1 (inactive) | 1.1 (inactive) | 0.948 (inactive) | 1.03 (inactive) | 1.01 (inactive) | 1.04 (inactive) | 0.987 (inactive) | 0.919 (inactive)
